# Results taken from PubChem BioAssay (NCI).
# Compounds without any hit were thinned out: in the full panel of roughly 83,000, 20% have a hit.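 Assay: single dose, 48 h. Readout: percent growth (0 = no net growth; negative = cell death). Active: <10.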 Unmarked numbers belong to inactive results. Calls of active or inactive are those of the source.
# How the values were obtained:
# Experiment in all cases: NCI-60 one-dose screen, 48 h (100 = growth as untreated, 0 = no growth, -100 = all killed)
# Details in all cases: 10 µM unless noted
# DU-145 prostate = test system: DU-145 prostate
# K-562 leukemia = test system: K-562 leukemia
# MALME-3M melanoma = test system: MALME-3M melanoma
# MDA-MB-231 breast = test system: MDA-MB-231 breast
# RXF 393 renal = test system: RXF 393 renal
# SF-268 CNS = test system: SF-268 CNS
# SF-295 CNS = test system: SF-295 CNS
# SF-539 CNS = test system: SF-539 CNS
# UACC-257 melanoma = test system: UACC-257 melanoma
# M14 melanoma = test system: M14 melanoma
# HCT-15 colon = test system: HCT-15 colon
# HT29 colon = test system: HT29 colon
# SNB-75 CNS = test system: SNB-75 CNS
# SNB-19 CNS = test system: SNB-19 CNS
# U251 CNS = test system: U251 CNS
# PC-3 prostate = test system: PC-3 prostate
# SK-MEL-5 melanoma = test system: SK-MEL-5 melanoma
# UACC-62 melanoma = test system: UACC-62 melanoma
# LOX IMVI melanoma = test system: LOX IMVI melanoma
# SK-MEL-28 melanoma = test system: SK-MEL-28 melanoma
Compound,growth (DU-145 prostate) [%],growth (K-562 leukemia),growth (MALME-3M melanoma),growth (MDA-MB-231 breast),growth (RXF 393 renal),growth (SF-268 CNS),growth (SF-295 CNS),growth (SF-539 CNS),growth (UACC-257 melanoma),growth (M14 melanoma),growth (HCT-15 colon),growth (HT29 colon),growth (SNB-75 CNS),growth (SNB-19 CNS),growth (U251 CNS),growth (PC-3 prostate) [%],growth (SK-MEL-5 melanoma),growth (UACC-62 melanoma),growth (LOX IMVI melanoma),growth (SK-MEL-28 melanoma)
CC1O[C@@H](OC2[C@H](OC(=O)/C=C/c3ccc(O)c(O)c3)C(COC3O[C@H](C)C(O)C(O)[C@@H]3O)O[C@@H](OCCc3ccc(O)c(O)c3)[C@H]2O)[C@@H](O)C(O)[C@H]1O (stereo not given in full),106,105%,88.1%,108%,125%,103%,103%,94.2%,80.8%,97.1%,100%,100%,85.7%,107%,99.4%,99.9,103%,101%,102%,110%
CCc1ccccc1-n1c(-c2ccc(Cl)cc2)cc(-c2ccc(OC)cc2)c(C#N)c1=O,94.6,101%,148%,92.7%,97.5%,93.4%,93.2%,102%,112%,93.4%,99.6%,103%,93%,105%,114%,84.1,101%,89.1%,89.6%,109%
COC(=O)[C@]12CC[C@@H](C)[C@H](C)[C@@H]1C1=CC[C@@H]3[C@@]4(C)C(C=O)=C[C@@](C)(COC(=O)c5ccco5)C4=CC[C@@]3(C)[C@]1(C)CC2,10.7,11.1%,-43.5% (active),-8.21% (active),-56.3% (active),-10.9% (active),11.7%,-15.3% (active),-34.6% (active),-33.9% (active),-31.9% (active),-0.473% (active),20%,36.5%,-4.29% (active),14.1,-87.1% (active),-11.1% (active),-86.3% (active),-45.5% (active)
O=C(CSc1nnc(-c2ccc(NC(=O)c3cccnc3)cc2)o1)N[C@@H](Cc1ccc(O)cc1)C(=O)O,117,93.6%,102%,97.7%,109%,107%,108%,102%,99.7%,100%,113%,106%,98.9%,96.7%,103%,101,100%,92.8%,104%,108%
O=C(O)C1CCC(=O)N1C(=O)OCc1ccccc1 (stereo not given),117,92.4%,96.2%,112%,96.6%,111%,106%,96.9%,95.4%,102%,97.3%,101%,80.9%,97.8%,102%,100,105%,87%,98%,140%
C=CCSc1nc2ccccc2cc1/C=N/O,110,92.3%,129%,97.6%,68.8%,90.8%,94.7%,104%,87.6%,91%,95.8%,92.7%,58%,89.3%,86.6%,83.1,96.3%,71.2%,85.9%,88%
CC(=O)OC[C@H]1OC(Sc2sc(C(=O)c3ccc(Br)cc3)c(N)c2-c2nc3ccccc3s2)[C@H](OC(C)=O)[C@@H](OC(C)=O)[C@@H]1OC(C)=O (stereo not given in full),35.8,66.4%,20%,10.4%,70.8%,60.9%,69.6%,15.7%,80.1%,61.6%,59.8%,63.1%,-16.7% (active),75.2%,57.6%,71.3,22.1%,89.3%,37.1%,70.7%
O=c1c2cc(F)ccc2sc2c(Nc3cccnc3)nc3ccccc3c12,107,86.4%,103%,72.2%,88.4%,89.5%,95.2%,82.1%,97.8%,104%,87.2%,110%,71.9%,94.1%,70.2%,88.9,88.9%,101%,89.4%,103%
O=C(Nc1ccccc1)Nc1cccc(Oc2nnc(Cl)c3ccccc23)c1,39,51.6%,-29.6% (active),32.1%,-3.63% (active),25.9%,31.2%,-22% (active),22%,46.3%,36.4%,23.8%,-42% (active),9.64% (active),4.84% (active),25.9,32.9%,41.3%,32.1%,44.2%
COc1ccc(C(=NN=C(N)N)c2ccc(OC)cc2)cc1,52.8,19.9%,69.4%,48.4%,-2.81% (active),47.1%,48.5%,57.7%,43.6%,18.3%,69.1%,15.4%,-5.63% (active),43.6%,39.4%,30.6,13.9%,52.6%,15.8%,59%
CCCCN(CCCC)CC(C)(C)C(O)c1ccc(OC)c2ccccc12 (stereo not given),69.2,31.2%,47.3%,70.8%,65%,85.3%,-7.15% (active),76.9%,60.2%,37%,59.1%,9.09% (active),101%,76.3%,50.3%,29.5,50.7%,56.1%,66.6%,85%
Cn1c(=O)c2[nH]c(NN)nc2n(C)c1=O,123,100%,135%,116%,123%,108%,108%,111%,119%,102%,97.2%,105%,89.6%,110%,105%,101,105%,114%,101%,103%
Cc1cc(/C=C\c2ccc3ccccc3[n+]2C)c(O)c2ncccc12,26.2,8.28% (active),-4.74% (active),4.71% (active),-20.3% (active),14.1%,0.202% (active),-36.9% (active),16.4%,-51.6% (active),27.9%,25.7%,37.8%,11.9%,9.3% (active),34.1,6.19% (active),-26.5% (active),-27.2% (active),25.7%
NS(=O)(=O)c1cnccc1Sc1ccncc1S(N)(=O)=O,102,76.3%,91.1%,111%,108%,107%,130%,93%,111%,100%,102%,113%,96.6%,105%,107%,94.9,105%,99.4%,101%,117%
CCCc1cc2c(=O)c(C(=O)OC)c[nH]c2cc1N(CC)CC,112,96.2%,95.4%,108%,29.3%,102%,85.2%,97.6%,136%,110%,95.9%,110%,104%,99.1%,104%,79.6,91.5%,83%,108%,112%
